Screening results: PubChem BioAssay, National Center for Advancing Translational Sciences (NCATS)
This is a sample that favours compounds with a hit; in the whole collection about 21% have one here.
DT40 TDP1 CPT: qHTS for Inhibitors of human tyrosyl-DNA phosphodiesterase 1 (TDP1): qHTS in cells in presence of CPT; AID 686979, 2013; 420,000 compounds, 12% hits; chicken DT40 Tdp1-/-;hTDP1 cells + 20 nM CPT, ATP luminescence, 48 h; Potency, µM (series often up to 46.2 µM), without a hit: at the highest dose activity change, negative = growth inhibition, usual class: inhibitors; also: potency is read from the fitted curve at half-maximal effect; % is scaled to controls: 0 for no effect and ±100 for the full control effect; nearly all actives have a fitted effect of over 55% in size
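Chicken DT40 Tdp1-/- cells complemented with human TDP1, 400 cells/well, exposed to compounds plus 20 nM camptothecin for at least 48 h at 37 C; viability read as ATP content by CellTiter-Glo luminescence.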
DRD3 antagonist: qHTS of D3 Dopamine Receptor Antagonist: qHTS | 360,000 compounds, 2.5% hits | D(3) dopamine receptor (Homo sapiens), P35462 | max response, negative = inhibition, % | AID 652054, 2013 | D3R cells, DiscoveRx beta-arrestin luminescence, antagonist mode; hits give low values; in the data active = max response below about -50%; inconclusive = no clear call, values can overlap the other calls; also: % is scaled to controls: 0 for no effect and ±100 for the full control effect
Target sequence (P35462 whole entry, looked up): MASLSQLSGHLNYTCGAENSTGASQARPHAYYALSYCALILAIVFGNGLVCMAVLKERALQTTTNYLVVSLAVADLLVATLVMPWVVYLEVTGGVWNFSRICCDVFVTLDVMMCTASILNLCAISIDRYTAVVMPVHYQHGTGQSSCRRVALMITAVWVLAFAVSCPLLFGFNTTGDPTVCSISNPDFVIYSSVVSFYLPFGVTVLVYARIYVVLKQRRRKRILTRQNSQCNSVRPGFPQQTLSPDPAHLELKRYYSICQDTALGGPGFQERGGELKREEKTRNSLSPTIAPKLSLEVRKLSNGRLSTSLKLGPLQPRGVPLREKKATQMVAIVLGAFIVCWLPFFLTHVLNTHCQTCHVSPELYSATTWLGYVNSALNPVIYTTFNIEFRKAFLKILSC
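Cells plated overnight at 1500 cells/well, then exposed to library compounds with dopamine controls for 90 minutes at 37 degrees C. DiscoveRx reagent added for 30–60 minutes at room temperature; luminescence read, quantitative HTS format.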
DT40 TDP1 no CPT: qHTS for Inhibitors of human tyrosyl-DNA phosphodiesterase 1 (TDP1): qHTS in cells in absence of CPT. DT40 Tdp1-/- hTDP1 cells, no CPT, ATP luminescence, 48 h. 420,000 compounds, 15% hits. Potency, µM (doses to about 46.2 µM), for the others: at the highest dose activity change, negative = growth inhibition, hits mostly inhibitors; also: potency is read from the fitted curve at half-maximal effect; % is scaled to controls: 0 for no effect and ±100 for the full control effect; nearly all actives have a fitted effect of over 55% in size
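Seeded 400 DT40-hTDP1 cells/well (vehicle DMSO, no 20 nM CPT); pinned compounds; ≥48 hr at 37 °C; CellTiter-Glo luminescence as viability measure.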
DRD3 agonist: qHTS of D3 Dopamine Receptor Agonist: qHTS | D3R DiscoveRx beta-arrestin cells, luminescence, 90 min | 410,000 compounds, 0.58% hits | D(3) dopamine receptor (Homo sapiens), P35462 | max activation, %; in the data active = max activation above about 30%; also: 0% is about no effect
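Cells at 1500/well, incubated overnight, then treated with pinned compounds (dopamine as control) for 90 min at 37 degrees C. DiscoveRx reagent added for 30 - 60 minutes at room temperature; luminescence read.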
ClpP mod: qHTS Assay for Activators of ClpP; 340,000 compounds, 1.9% hits; purified B. subtilis ClpP, FRET peptide cleavage, 20 min; ATP-dependent Clp protease proteolytic subunit (Bacillus subtilis (strain 168)), P80244; Potency, µM (series often up to 57.5 µM), for inactives: at the top dose activity change, negative = active; active = well fitted falling curve with a large enough effect; inconclusive = small, poorly fitted or top-dose-only effect; inactive = no such curve, though single readings can be large or run the other way; also: potency is read from the fitted curve at half-maximal effect; the source files actives as falling curves though it sought activators and does not explain the sign; nearly all actives have a fitted effect of over 65% in size
Target sequence (P80244 whole entry, looked up): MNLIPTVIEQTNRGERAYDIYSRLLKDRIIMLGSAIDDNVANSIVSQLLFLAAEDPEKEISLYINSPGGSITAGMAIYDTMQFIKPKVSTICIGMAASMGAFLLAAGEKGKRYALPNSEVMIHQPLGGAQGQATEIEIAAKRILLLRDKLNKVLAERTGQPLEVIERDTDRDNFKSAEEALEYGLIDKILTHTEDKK
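Buffer: 100 mM Tris/HCl pH8, 100 mM KCl, 0.05% low protease BSA, 2.5% glycerol, 0.01% Tween-20. ClpP 10 microg/mL final; 20 min RT; delta FRET normalized to ADEP and DMSO controls.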
IL1B secr inh: qHTS for Inhibitors of Inflammasome Signaling: IL-1-beta AlphaLISA Primary Screen; THP-1 LPS/ATP IL-1B secretion, AlphaLISA, 16 h; hits give low values; activity change, % at 57.5 µM; 360,000 compounds, 4.7% hits; in the data active = activity change below about -50%; inconclusive = mostly about -30% to -49%; also: % is scaled to controls: 0 for no effect and ±100 for the full control effect
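THP-1 cells pretreated 1 hr with compounds (up to 57.5 uM final), then stimulated with LPS (250 ng/mL final) plus ATP (1.25 mM final); secreted IL-1B measured by AlphaLISA after 16 hr, decreased signal indicating inhibition.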
* hit, by the source's call; ? = inconclusive; / = no result given. Unless noted, calls follow the shape of the dose curve; as a rule, active = well fitted inhibition curve with a large enough effect; inconclusive = small, poorly fitted or top-dose-only effect; inactive = flat fitted curve, though single readings scatter.

SMILES	DT40 TDP1 CPT	DRD3 antagonist	DT40 TDP1 no CPT	DRD3 agonist	ClpP mod	IL1B secr inh
CCOC(=O)c1c(C)oc2c1cc(NS(=O)(=O)c1ccc(C)cc1)c1ccccc12	?	/	21µM*	7	0%	/
CCCCC(CC)CNC(=O)c1ccc2c(=O)n(Cc3ccc(OC)cc3)c(=O)[nH]c2c1 (stereo not drawn)	21µM*	/	?	1	1%	/
O=C(NCCCN1CCOCC1)c1cc2c([nH]c3ccccc32)c(-c2cccc(Br)c2)n1	8.2µM*	19	8.2µM*	-1	4%	-73*
c1ccc(N2N=C(c3cccs3)CC2c2ccco2)cc1 (stereo not drawn)	-18%	?	-18%	-1	16µM*	14
COc1ccccc1-c1nnc(SCC(=O)NC2CC2)n1C	0%	-13	-2%	-18	-2%	-2
CCCCCN(C(=O)CCC(=O)OCc1cccc(C(F)(F)F)c1)c1c(N)n(CCCC)c(=O)[nH]c1=O	-28%	-6	?	-5	-2%	-4
C=CCN(c1ccccc1)S(=O)(=O)c1cccc(C(=O)NCC(c2ccccc2OC)N2CCCC2)c1 (stereo not drawn)	18µM*	?	18µM*	-19	/	?
CCC(C(=O)NCCCc1ccccc1)n1nc(C)c2c(C)n(-c3ccccc3)nc2c1=O (stereo not drawn)	?	5	-28%	1	0%	12
CN(C(=O)CSc1nc2ccccc2n1CC(=O)NCc1ccc(F)cc1)c1ccc(F)cc1	?	/	?	-12	-11%	/
CCOc1ccc(Nc2cc(C)nc(N3CCOCC3)n2)cc1	-25%	14	?	1	4%	2
C=CCn1c(C)cc(C(=O)CSc2nnc(-c3cccc(S(=O)(=O)N(CC)CC)c3)o2)c1C	?	-3	?	-2	-8%	0
CCCCCn1c(=O)c(Cc2ccccc2)c(O)c2ccccc21	-30%	-9	?	1	14µM*	0
C=CCn1c(NC(=O)c2ccccc2Cl)c(C#N)c2nc3ccccc3nc21	16µM*	-5	21µM*	0	?	-60*
NC(=O)c1cc[n+](CC(=O)c2ccc(NC(=O)c3ccccc3)cc2)cc1	?	-7	?	-6	0%	-11
O=c1oc(-c2cccs2)nc2ccc(Br)cc12	-8%	-16	-17%	-8	28µM*	-5
COc1ccc(CNc2nc3c(c(=O)n(Cc4ccc(Cl)cc4)c(=O)n3C)n2C)cc1	18µM*	34	23µM*	1	-4%	?
COC(=O)c1ccc(C2C=C(c3ccc(Cl)cc3)Nc3nc4ccccc4n32)cc1 (stereo not drawn)	9.2µM*	/	8.2µM*	-11	1%	/
Cc1ccc(NC(=O)COC(=O)c2ccc3c(c2)C(=O)N(CCc2ccccc2)C3=O)c(C)c1	?	?	6.5µM*	4	2%	6
COc1ccc(C2C(C(=O)Nc3cccnc3)=C(C)Nc3nc(-c4ccccc4)nn32)cc1OC (stereo not drawn)	-2%	/	-8%	3	0%	/
O=C(Cc1ccc(Br)cc1)NNC(=O)c1cccs1	-27%	-9	-17%	-6	/	14
O=C(COc1ccc(F)cc1)Nc1ccccc1C(=O)OCc1cc(=O)n2ccsc2n1	-4%	/	-16%	-7	-11%	/
CCN(CC)CCCNC(=O)CSc1nc(-c2cccs2)cc(C(F)(F)F)n1	4%	-21	1%	-12	-2%	-6
CCCCc1ccc(NC(=S)NCCO)cc1	9%	8	-1%	3	/	19
COCc1cc(C)nc2sc(C(=O)NCCO)c(-n3cccc3)c12	-7%	4	17%	6	0%	3
C/C(CS(=O)(=O)c1ccccc1)=N\O	3%	-14	-10%	-6	/	4
SMILES	DT40 TDP1 CPT	DRD3 antagonist	DT40 TDP1 no CPT	DRD3 agonist	ClpP mod	IL1B secr inh
Cc1cccc(CSc2cn(CC(=O)N3CCCC3)c3ccccc23)c1	26µM*	/	16µM*	-6	-1%	/
COc1ccc(CNC(=O)C2CCN(c3nc4ccccc4[nH]3)CC2)cc1OC	-16%	/	-26%	6	1%	/
CCOc1ccc(CCNC(=O)C2CCCN(S(=O)(=O)c3c(C)n[nH]c3C)C2)cc1OCC (stereo not drawn)	?	-6	9.2µM*	4	0%	3
S=C(NCCc1ccccc1)Nc1ccc(Br)cn1	?	-3	15µM*	1	0%	65
COc1cccc(OCc2cc(C(=O)N(C)CCOc3ccc(C)cc3)no2)c1	-26%	3	-28%	3	-3%	25
Cc1cc(NC(=O)C(Cl)c2ccccc2)no1 (stereo not drawn)	7.3µM*	17	?	12	-4%	-83*
Cc1nn(Cc2ccc(Cl)cc2)c(C)c1NC(=O)c1ccc([N+](=O)[O-])cc1	1%	-26	?	8	-1%	-74*
Cc1c([N+](=O)[O-])c(C(=O)NC2CCCCC2)nn1C	-6%	-13	9%	-21	1%	30
Cc1ccc2[nH]c(CN3CCC(CO)(CC4CCCCO4)CC3)c(C)c2c1 (stereo not drawn)	?	-61*	?	-24	/	-113*
Cc1ccc(-n2c(Cc3cccn3C)nnc2SCC(=O)N2CCN(c3ccccc3)CC2)cc1	?	-79*	?	-7	4%	-10
COC(=O)[C@@H]1[C@@H](C#N)C2(c3ccccc3-c3ccccc32)N(c2ccc(Cl)cc2)N1C#N	3.3µM*	-54*	3.7µM*	-6	-11%	?
O=C(COC(=O)/C=C/c1ccc(Cl)c(Cl)c1)NC1CCCC1	3%	1	-12%	-3	-3%	20
N=C1/C(=C/c2ccco2)C(=O)N=C2SC(CC(=O)N3CCCC3)=NN12	-18%	-11	24%	0	-1%	-9
CCOc1ccc(C2c3[nH]c4ccccc4c3CCN2C(=O)CCc2ccccc2)cc1 (stereo not drawn)	?	/	?	-23	0%	/
Cc1ccc(CSc2ccc(S(=O)(=O)N3CCOCC3)cn2)cc1	-1%	12	5%	15	1%	12
